Values without a mark were called inactive.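 Rule for the calls: active = MAPPIT score above the 99th percentile of random reference set scores in the same batch; inactive = at or below it.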
Legend:
Assay in all cases: MAPPIT interaction score (arbitrary units); higher = stronger binary interaction signal, active = hit call of the paper
CG7747 = settings: MAPPIT configuration: N-N; pair source set: Finley_Y2H
CG7044 = settings: MAPPIT configuration: N-N; pair source set: Lit-BS-16
aspr = settings: MAPPIT configuration: N-N; pair source set: Lit-BS-16
CG7137 = settings: pair source set: Lit-BM-16
CG8128 = settings: MAPPIT configuration: N-N; pair source set: Finley_Y2H
CG6996 = settings: MAPPIT configuration: N-N; pair source set: Finley_Y2H
Mcad = settings: MAPPIT configuration: N-N; pair source set: Lit-BS-16
Treh = settings: MAPPIT configuration: N-N; pair source set: Finley_Y2H
Unr = settings: pair source set: Lit-BM-16
gcm = settings: MAPPIT configuration: N-N; pair source set: Finley_Y2H
noi = settings: MAPPIT configuration: N-N; pair source set: Finley_Y2H
prd = settings: MAPPIT configuration: N-N; pair source set: Finley_Y2H
CG7548 = settings: MAPPIT configuration: N-N
CG8043 = settings: MAPPIT configuration: N-N; pair source set: DPIM
CG7407 = settings: MAPPIT configuration: N-C; pair source set: screen_3
Dpm3 = settings: MAPPIT configuration: N-C; pair source set: screen_4
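Note: HEK293T cells with Epo stimulation, STAT-responsive firefly luciferase reporter, fold induction versus unstimulated cells divided by the larger fold induction of two negative controls lacking either bait or prey.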

B1: Shrm (protein)
chain: MKMRNHKENGNGSEMGESTKSLAKMEPENNNKISVVSVSKLLLKDSNGANSRSSNSNASFSSASVAGSVQDDLPHHNSSSSQLGQQHGSSLDQCGLTQAGLEEYNNRSSSYYDQTAFHHQKQPSYAQSEGYHSYVSSSDSTSATPFLDKLRQESDLLSRQSHHWSENDLSSVCSNSVAPSPIPLLARQSHSHSHSHAHSHSNSHGHSHGHAHSASSSSSSNNNSNGSATNNNNNNSSESTSSTETLKWLGSMSDISEASHATGYSAISESVSSSQRIVHSSRVPTPKRHHSESVLYLHNNEEQGDSSPTASNSSQMMISEEANGEESPPSVQPLRIQHRHSPSYPPVHTSMVLHHFQQQQQQQQDYQHPSRHHTNQSTLSTQSSLLELASPTEKPRSLMGQSHSMGDLQQKNPHQNPMLGRSAGQQHKSSISVTISSSEAVVTIAPQPPAGKPSKLQLSLGKSEALSCSTPNMGEQSPTNSIDSYRSNHRLFPVSTYTEPVHSNTSQYVQHPKPQFSSGLHKSAKLPVITPAGATVQPTWHSVAERINDFERSQLGEPPKFAYLEPTKTHRLSNPALKALQKNAVQSYVERQQQQQKEEQQLLRPHSQSYQACHVERKSLPNNLSPIMVGLPTGSNSASTRDCSSPTPPPPPRRSGSLLPNLLRRSSSASDYAEFRELHQAQGQVKGPSIRNISNAEKISFNDCGMPPPPPPPRGRLAVPTRRTSSATEYAPMRDKLLLQQAAALAHQQHHPQQHRHAQPPHVPPERPPKHPNLRVPSPELPPPPQSELDISYTFDEPLPPPPPPEVLQPRPPPSPNRRNCFAGASTRRTTYEAPPPTAIVAAKVPPLVPKKPTSLQHKHLANGGGGSRKRPHHATPQPILENVASPVAPPPPLLPRARSTAHDNVIASNLESNQQKRSNSKASYLPRQSLEKLNNTDPDHGIYKLTLTSNEDLVAHTKPSYGVTGKLPNNLPDVLPLGVKLHQQPKLQPGSPNGDANVTLRYGSNNNLTGNSPTVAPPPYYGGGQRYSTPVLGQGYGKSSKPVTPQQYTRSQSYDVKHTSAVTMPTMSQSHVDLKQAAHDLETTLEEVLPTATPTPTPTPTPTPPRLSPASSHSDCSLSTSSLECTINPIATPIPKPEAHIFRAEVISTTLNTNPLTTPPKPAMNRQESLRENIEKITQLQSVLMSAHLCDASLLGGYTTPLITSPTASFANEPLMTPPLPPSPPPPLEPEEEEEQEENDVHDKQPEIEELQLMQRSELVLMVNPKPSTTDMACQTDELEDRDTDLEAAREEHQTRTTLQPRQRQPIELDYEQMSRELVKLLPPGDKIADILTPKICKPTSQYVSNLYNPDVPLRLAKRDVGTSTLMRMKSITSSAEIRVVSVELQLAEPSEEPTNLIKQKMDELIKHLNQKIVSLKREQQTISEECSANDRLGQDLFAKLAEKVRPSEASKFRTHVDAVGNITSLLLSLSERLAQTESSLETRQQERGALESKRDLLYEQMEEAQRLKSDIERRGVSIAGLLAKNLSADMCADYDYFINMKAKLIADARDLAVRIKGSEEQLSSLSDALVQSDC
MAPPIT interaction score (CG7747): -0.185

B2: bora (protein)
chain: MYNDEVRTPQALKNRYITNVNGLKCRARRNSHSNSSNSSAASATPTNGGKENGKYSPQMSGNVCTPPPKRLHKVRNPFEGAMADRLHLPLIASPSLFRSRTPQLSSTQFEWNIDEVSQLKPADVEPHETQFHDSPDPEQESKAQLAISAFFKESLIVPSPVDCPLRKQRIILNCSEDNTPISNKSRRMRDCEVQTELTLPPILPKALEDALRPYFQPHLAGRLSGRSKSSGGPDIFNSSMRRKLFDLHNVIVLGEQDTAEPSRSMVGSSPQGKQTMFAGRLSDSASGESSFGCLSPIRNLCGLPPGTPDNGTCSGKRKLLMHELELPSPIAPSEHLSRRLVHSKVEISVTEQHDTLSERTALKFTPDRSSSPMGGGLEHSDCSINQRVRRLRVNSTRQVVIETGDQPLFEETEGEEEEAESEDDEEADAMQLSTVSFNCSSSNSDTPRGHKRHRSAQRKNLSQSFSANLEEEADQTQGGAGSIQPAEPPSVAMPQQGARIPLYRADSGFNETSSTTFAFSQDLPLDVSMACCSTPSTRS
MAPPIT interaction score (CG7747): 1.91

B3: sala (protein)
chain: MKLLIALFALVTAVNAQNGFGQVGQGGYGGQGGFGGFGGIGGQAGFGGQIGFTGQGGVGGQVGIGQGGVHPGQGGFAGQGSPNQYQPGYGSPVGSGHFHGTNPVESGHFHENPHEYPEHHGDHHREHHEHHGHHEHHGHHRH
MAPPIT interaction score (CG7044): 0.14
MAPPIT interaction score (aspr): -0.194

B4: grau (protein)
chain: MDICRLCLRGVSGAQMCLQIFDVDSGESKVAEVLRQHFWFEVLPNDEISKVICNVCWTQVSEFHQFYVSIQEAQVIYATTSKFKQDPEMVNTSWPEEVLMPADVLAVDNDVGAQINVNPLDELDLSQPMSPEDSKVGIKTERQSPDMELLFEDANNEQDEDYEDDEDDDTDDLIVTRSGRKRKRDVAKPAKTKRGTVSVGRKGKEKMVVKRGPPKRIFKMERLPPFCKEDEELIKRYIVMGCELCIFLAEDFDGIREHFKDKHPDERPYIKCCGRKLNKRCLIQEHARRHENPEYIKCKDCGKVFANSSVLRAHWLVHHVPDEECDFQCEDCGKRFSRRNLLELHKGSHVPVNERKFICPQCPKHNAFATEYHMQVHISMQHRKAANICHVCGKKIKDKAVFEKHVRLHFEESGPRIKCPRPDCESWLKDEDNLKQHLRRHNDEGKLFICSECGKSCKNSRALIGHKRYSHSNVIYTCEQCGKTFKKDISLKEHMAQHTGEPLYKCPFCPRTFNSNANMHSHKKKMHPVEWDIWRKTKTGSSQKVLPSAQVAQMFRDDADVAAIANDYSG
MAPPIT interaction score (CG7137; MAPPIT configuration: N-C): 3.33
MAPPIT interaction score (CG7137; MAPPIT configuration: N-N): 0.66

B5: crn (protein)
chain: MERPQKMPKVAKVKNKAPAEVQITAEQLLREAKERDLEILPPPPKQKISDPAELADYQQRKRKTFEDNLRKNRMVVSHWIKYAQWEEQQQEIQRARSIWERALDNEHRNVTLWLKYAEMEMKNKQVNHARNLWDRAVTIMPRVNQFWYKYTYMEEMLENVAGARQVFERWMEWQPEEQAWQTYVNFELRYKEIDRAREIYERFVYVHPDVKNWIKFARFEESHGFIHGSRRVFERAVEFFGDDYIEERLFIAFARFEEGQKEHDRARIIYKYALDHLPKDRTQELFKAYTKHEKKYGDRAGIEDVIVSKRKYQYEQEVAANPTNYDAWFDYLRLIEAEGDRDQIRETYERAISNVPPANEKNFWRRYIYLWINYALYEELEAEDAERTRQIYKTCLELIPHKQFTFSKLWLLYAQFEIRCKELQRARKALGLAIGMCPRDKLFRGYIDLEIQLREFERCRMLYEKFLEFGPENCVTWMKFAELENLLGDTDRARAIFELAVQQPRLDMPELLWKAYIDFEVALGETELARQLYERLLERTQHVKVWMSFAKFEMGLSHGDSGPDAELNVQLARRIYERANEMLRQLGDKESRVLLLEAWRDFERDASDSQEMQKVMDKMPRRIKKRQKIVSDNGVEEGWEEVFDYIFPEDEMARPNLKLLAAAKMWKTQKDNTVDDPPATAIASEPEPAADAAPADTTDSGD
MAPPIT interaction score (CG8128): 2.14

B6: Sxl (protein)
chain: MYGNNNPGSNNNNGGYPPYGYNNKSSGGRGFGMSHSLPSGMSRYAFSPQDTEFSFPSSSSRRGYNDFPGCGGSGGNGGSANNLGGGNMCHLPPMASNNSLNNLCGLSLGSGGSDDLMNDPRASNTNLIVNYLPQDMTDRELYALFRAIGPINTCRIMRDYKTGYSFGYAFVDFTSEMDSQRAIKVLNGITVRNKRLKVSYARPGGESIKDTNLYVTNLPRTITDDQLDTIFGKYGSIVQKNILRDKLTGRPRGVAFVRYNKREEAQEAISALNNVIPEGGSQPLSVRLAEEHGKAKAAHFMSQMGVVPANVPPPPPQPPAHMAAAFNMMHRGRSIKSQQRFQNSHPYFDAKKFI
MAPPIT interaction score (CG6996): 0.192
MAPPIT interaction score (Mcad): 1.44
MAPPIT interaction score (Treh): -0.289
MAPPIT interaction score (Unr; MAPPIT configuration: N-C): 3.02
MAPPIT interaction score (Unr; MAPPIT configuration: N-N): 2.17
MAPPIT interaction score (gcm): -0.368
MAPPIT interaction score (noi): 4.3 (active)
MAPPIT interaction score (prd): -0.691

B7: sicily (protein)
chain: MRRLVRNWNCRLLFNAKSGQEIVSHAGIHQEAKTNAIPREKKVIEADKNGYGAKHCMSLVEKYDYENYLCTLLLPRELRRAAFALRAFNVEVSRSVSGHQIEPQIAKMRLKFWHDSIDKCFEPDSQRSYVEDQPVLRELKHTVGSRKLNKVYLRRLVTARERPPTHAFESIRELEEYTEQTFSSLLLLLLEVGGVRDLNADHAASHLGKAQGIATLLRSIPLAGRQQAPCIPLEVLVLHGVSQERIIRSKSDDKGVEDCIFDVASAANTHLKLARQLHDKVPPQVRKIFLSAVATDAYLERLRRANFLLTHKSCVGRDTLLPARLFWKSLLNRF
MAPPIT interaction score (CG7548; pair source set: Finley_Y2H): -0.0114
MAPPIT interaction score (CG7548; pair source set: Lit-BS-16): -0.0114

B8: RasGAP1 (protein)
chain: MLLKKKRYMFDERDDNNINSPVAVEPSSNNNKMADTREVRIEEQLKVKIGEAKNLSSRNAANTSCSTQGTRDVYCTIALDQEEICRTPTIERTLTPFFGEEHQFKIPRRFRYLTIYLWDRDMKQDKPIGKIAIKREELHMYNHKDHWFSLRPVDQDSEVQGMVNVEVAFTEAQQTQSLSEGIDLGQHTLRHHQNLPHHSHQQRAHLNDYKENSELSNIQRASAAAASSSSAAMTLKTRAAGLFGHVHHPPSQTQHFPIINTTSTSSDQLSNWKSHGRFVGVTIKVPACVDLAKKQGTCDPFVVCTAHYSNKHQVTRRTKQRKKTVDPEFDEAMYFDLHIDADAGSTNTTGSNKSAGSLESSANKGYSIYPVGGADLVEIVVSVWHDAHGAMSDKVFLGEVRLPMLNKQEQQAVNPSAWYYLQPRSMTHSSRSLNATPRSCATPPGTRLSVDSTIGSLRLNLNYTADHVFPLATYDDLMNLLLESVDQRPITVSAVSILGELVSGKTEVAQPLVRLFTHTERIAPIIKALADHEISHLTDPTTIFRGNTLVSKMMDEAMRLSGLHYLHQTLRPVLSQIVAEKKPCEIDPSKIKDRSAVDTNLHNLQDYVERVFEAITKSADRCPKVLCQIFHDLRECAGEHFPSNREVRYSVVSGFIFLRFFAPAILGPKLFDLTTERLDAQTSRTLTLISKTIQSLGNLVSSRSSQQTCKEEFTVELYKKFCTEQHVDAVKHFLEVISTPSHASSSVHPAAAAATPLEPVLLKEGLMTKYPTSRKRFGRQFKQRHFRLTTHSLSYAKSKGKQPICDIPLQEIASVEQLKDKSFKMQNCFKIVHNDRSLIVQTTNCVEEREWFDLLHKICLMNSIRMQYFHPSAFVSGFYSCCGRSDENSPGCKKVLDKTMDYFQMDLVTALDPALDLQRIHTLIMSNMSVLESLLDPLTYHQSLSQTQHQQHNPLVPLATDLQKHSPQAFAEFKRTIEKLREKAYAIDRDHRDYKQGITRQLKYGSRQAPIGDDNYWHMMRAAGQLNQQHHQQQQHQQQQQQQQQQQLQQFQPQPVLPQMQNVRAYPYQPATSNMNAYCLHNMQYQQQRLPFHQQQQQHHQQLQQQQSQFQPLRSHQLQRHNNNLNNNNCGNGSSSSPSSTTSSVVAAPPSTTSSSQPAPPIY
MAPPIT interaction score (CG8043): 0.645

B9: Sras (protein)
chain: MKNLSETEAEVTMQENVVHESLPQIPVATSVSCCFVLAVLYVGSLYIWSTKHNRDHPTTVKRRFASVSMVMLAAPFFVYFFSSPELLSRVPFPKLLGLRLEGLWQAVVIPYSLTVLLFLGPIFVNMQNESVRSYFDLDYWRGSFGSIIWVRNHVIAPLSEEFVFRACMMPLILQSFSPLVAVFITPLFFGVAHLHHIAERLSLGVELSTALLIGLFQFIYTTLFGFYSAFLFARTGHVMAPILVHAFCNHMGLPDLQDLWQQDLWRRVVAIILYLAGFVGWMFLVPLATDPSIYDNTLYWNA
MAPPIT interaction score (CG7407): -0.229
MAPPIT interaction score (Dpm3): 0.0475
